Source: PubChem BioAssay
Shown are actives, neighbours in structure and some others; about 7.6% of the full set was active somewhere.
KCNH2 3.1 inh: inhibitors of human KCNH2 3.1 potassium channel isoform | U2OS KCNH2 3.1, thallium flux FluxOr; active compounds read low | activity change, % (tested at about 1.8 µM) | actives 0.95% (n = 340,000) | AID 720553;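 active = maximum activity change below -70%; inconclusive = maximum activity change from -70% to -50%; inactive = maximum activity change above -50%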;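 also: thallium influx rate constant from kinetic fluorescence after stimulation buffer; % is scaled to controls: 0 for no effect and ±100 for the full control effect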
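We transduce U2OS cells with the mutant 3.1 virus, culture them overnight, load FluxOr with Red40 quencher for 45 min, then add stimulation buffer and read kinetically for 2 min to derive a normalized rate constant.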
SW480 rerep: induces DNA re-replication in SW480 colon adenocarcinoma cells. AID 624297. SW480 DNA re-replication, Hoechst DNA content imaging, 48 h. actives 1.8% (n = 340,000). Potency, µM (doses to about 46.1 µM), inactives show at the top dose re-replication activation, most hits filed as activators; also: potency is read from the fitted curve at half-maximal effect; % of control where 0% means no effect; nearly all actives have a fitted effect of over 55% in size
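Compounds, transferred as 23 nL by pin tool, were incubated with cells for 48 hr; DNA content per nucleus was then quantified by Hoechst staining and fluorescence plate imaging.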
MCF10A rerep: inducers of DNA re-replication in MCF 10A breast cells. MCF 10A DNA re-replication, Hoechst nuclear intensity, 48 h. Potency, µM (top dose mostly 46.1 µM), inactives show at the top dose activity, positive = re-replication, actives largely listed as activators. actives 2.9% (n = 350,000); also: potency is read from the fitted curve at half-maximal effect; % of control where 0% means no effect; nearly all actives have a fitted effect of over 50% in size
KCNH2 WT inh: blocks the wildtype human KCNH2 potassium channel; Q12809; U2OS, BacMam KCNH2, thallium flux FluxOr; active compounds read low; activity change, % at 1.84 µM; actives 0.37% (n = 340,000);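 active = maximum activity change below -70%; inconclusive = maximum activity change between -70% and -50%; inactive = maximum activity change above -50%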; also: % is scaled to controls: 0 for no effect and ±100 for the full control effect
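U2OS cells were transduced with wild-type KCNH2 virus (2.03 x 10^8 / mL) for 4 h at room temperature, then cultured overnight at 37 C. Thallium flux was read with FluxOr dye. Rate constants were normalized to DMSO controls.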
KB-V1 cytotox: kills drug-selected multidrug resistant KB-V1 cells | KB-V1 MDR cells viability, CellTiter-Glo, 72 h | Potency, µM (doses to about 46.1 µM), hits mostly cytotoxic | actives 3.4% (n = 400,000) | AID 1347076; also: potency is read from the fitted curve at half-maximal effect; % is scaled to controls: 0 for no effect and ±100 for the full control effect; nearly all actives have a fitted effect of over 60% in size
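Readout: CellTiter-Glo luminescence, 10 min after addition. Cells: KB-V1 MDR subline, 72 h at 37 degrees C with compound. Analysis: corrected, normalized data fitted to concentration-effect curves.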
KB-3-1 tox: KB-3-1 parental cell cytotoxicity. actives 1.4% (n = 400,000). AID 1347075. KB-3-1 viability, CellTiter-Glo ATP luminescence, 72 h. Potency, µM (highest dose often 46.1 µM), hits mostly cytotoxic; also: potency is read from the fitted curve at half-maximal effect; % is scaled to controls: 0 for no effect and ±100 for the full control effect; nearly all actives have a fitted effect of over 60% in size
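Cytotoxicity in the drug-sensitive parental line KB-3-1 was scored as loss of CellTiter-Glo luminescence following 72 h incubation with compound. Values come from curve fitting of normalized concentration-response data.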
* = called active by the depositor; ! = not active in a repeat. Unless noted, calls follow the shape of the dose curve; as a rule, active = well fitted curve in the direction sought with a large enough effect; inconclusive = small, poorly fitted or top-dose-only effect, or another doubt; inactive = no such curve, though single readings can be large; an effect the other way counts as inactive or inconclusive.

CCOc1ccc(-c2cc(C(=O)OC)nc3c2c(=O)n(C)c(=O)n3C)cc1 was read as KCNH2 3.1 inh 13, SW480 rerep inconclusive, MCF10A rerep 23µM*, KCNH2 WT inh 20, KB-V1 cytotox inactive and KB-3-1 tox inactive.
Screening CCc1ccc2n(-c3ccc(OC)cc3)c([S-])c(C(=O)Nc3cc(C)cc(C)c3)[n+]2c1 returned KCNH2 3.1 inh -20, SW480 rerep 24%, MCF10A rerep inconclusive, KCNH2 WT inh -26, KB-V1 cytotox inactive and KB-3-1 tox inactive.
For Cc1ccn2c(NC3CCCCC3)c(-c3cccc(-c4cccc(Cl)c4)c3)nc2c1 the results were SW480 rerep inconclusive, MCF10A rerep 21µM*, KB-V1 cytotox inactive and KB-3-1 tox inactive.
For COC(=O)c1ccccc1NC1=C/C(=N\S(=O)(=O)c2cccs2)c2ccccc2C1=O the results were KCNH2 3.1 inh -4, SW480 rerep 4.6µM*, MCF10A rerep 18µM*, KCNH2 WT inh 5, KB-V1 cytotox 18µM*! and KB-3-1 tox inconclusive.
`CC1(C(=O)NCCc2c[nH]c3ccccc23)C=CCN1C(=O)c1ccccc1` (configuration not stated) gave KCNH2 3.1 inh 2, SW480 rerep 2%, MCF10A rerep -2%, KCNH2 WT inh 2, KB-V1 cytotox inactive and KB-3-1 tox inactive.
Screening CCOc1ccccc1-c1nc(-c2cc3ccc(C)cc3[nH]c2=O)no1 returned KCNH2 3.1 inh 10, SW480 rerep 1%, MCF10A rerep inconclusive, KCNH2 WT inh 3, KB-V1 cytotox inconclusive and KB-3-1 tox inactive.
`O=C(NCCc1ccc(Cl)cc1)c1ccc(=O)[nH]c1` gave KCNH2 3.1 inh 9, SW480 rerep -6%, MCF10A rerep 0%, KCNH2 WT inh -1, KB-V1 cytotox inactive and KB-3-1 tox inactive.
For COc1ccc(NC(=O)c2sc(=O)n(Cc3ccc(F)c(Cl)c3)c2C)cc1OC the results were KB-V1 cytotox inconclusive and KB-3-1 tox 4.6µM*.
For COc1ccc(S(=O)(=O)N2CCCCC2)cc1NC(=O)c1ccc([N+](=O)[O-])o1 the results were KCNH2 3.1 inh 5, SW480 rerep 2.9µM*, MCF10A rerep 2.3µM*, KCNH2 WT inh -6, KB-V1 cytotox inactive and KB-3-1 tox 18µM*.
`CCOCCCn1c(=N)c(C(=O)NCc2cccnc2)cc2c(=O)n3cc(C)ccc3nc21` gave KB-V1 cytotox inactive and KB-3-1 tox inactive.
c1ccc(-c2cc3c(N4CCN(c5ccccc5)CC4)ncnc3s2)cc1 was read as KCNH2 3.1 inh -25, SW480 rerep 4%, MCF10A rerep 12µM*, KCNH2 WT inh -3, KB-V1 cytotox inconclusive and KB-3-1 tox inactive.
`COc1cccc(C2C3=C(N=c4s/c(=C\c5cccc(O)c5)c(=O)n42)c2ccccc2CC3)c1OC` (configuration not stated) gave KCNH2 3.1 inh 6, SW480 rerep inconclusive, MCF10A rerep 9%, KCNH2 WT inh -15, KB-V1 cytotox 16µM* and KB-3-1 tox inconclusive.
O=C(Nc1cccc(C(=O)Nc2ccc(Br)cc2)c1)c1ccccc1 was read as KCNH2 3.1 inh 0, SW480 rerep 3%, MCF10A rerep inconclusive, KCNH2 WT inh -7, KB-V1 cytotox inactive and KB-3-1 tox inactive.
Screening CC(NC(=O)c1ccc([N+](=O)[O-])cc1Cl)C1CC2CCC1C2 (configuration not stated) returned KCNH2 3.1 inh 2, SW480 rerep 3%, MCF10A rerep 7%, KCNH2 WT inh 33, KB-V1 cytotox inactive and KB-3-1 tox inactive.
For c1ccc(CNc2ncnc3c2oc2ccccc23)nc1 the results were KCNH2 3.1 inh 0, SW480 rerep 0%, MCF10A rerep 6%, KCNH2 WT inh 5, KB-V1 cytotox 21µM* and KB-3-1 tox inactive.
